Measurements: ChEMBL document CHEMBL1961873, “Compounds: GSK PKIS; Assays: Nanosyn kinase panel” (2012)

These compounds were tested against Tyrosine-protein kinase Lyn (Homo sapiens) (UniProt P07948). Conditions: at 0.1 µM.
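Also: mean inhibition of the LYN B splice variant.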

Tyrosine-protein kinase Lyn (Homo sapiens), sequence (P07948 2-512 limits assumed): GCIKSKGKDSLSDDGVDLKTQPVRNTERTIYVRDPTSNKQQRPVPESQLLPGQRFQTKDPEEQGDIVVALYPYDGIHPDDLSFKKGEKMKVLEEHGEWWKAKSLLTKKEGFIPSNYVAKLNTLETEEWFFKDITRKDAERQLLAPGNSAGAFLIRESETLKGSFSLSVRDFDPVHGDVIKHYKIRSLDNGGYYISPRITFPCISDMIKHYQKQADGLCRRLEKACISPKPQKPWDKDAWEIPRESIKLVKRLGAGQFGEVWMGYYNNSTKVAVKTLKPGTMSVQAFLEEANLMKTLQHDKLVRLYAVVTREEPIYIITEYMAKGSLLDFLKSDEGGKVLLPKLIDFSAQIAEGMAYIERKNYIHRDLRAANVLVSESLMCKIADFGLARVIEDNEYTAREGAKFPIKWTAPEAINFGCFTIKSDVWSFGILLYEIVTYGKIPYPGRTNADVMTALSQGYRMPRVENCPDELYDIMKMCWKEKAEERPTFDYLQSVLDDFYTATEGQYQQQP

| Structure (SMILES) | inhibition [%] |
| --- | --- |
| FC(F)(F)c1cccc(-c2nn3ncccc3c2-c2ccnc(Nc3ccc4c(c3)OCCO4)n2)c1 | 5.18 |
| O=C(Nc1n[nH]c2cc(-c3ccc(F)cc3)ccc12)C1CC1 | 3.7 |
| CN1CCC(n2cnc(-c3ccc(F)cc3)c2-c2ccnc(N)n2)CC1 | 1.43 |
| COc1ccc(-c2cc(-c3c[nH]nc3-c3ccccn3)ccn2)cc1 | 3.87 |
| COc1ccc(CNC(=O)c2ccc(-c3cc(-c4nnc(C)o4)ccc3C)cc2)cc1 | 2.67 |
| CCN(CC)S(=O)(=O)c1ccc(OC)c(Nc2ncc(-c3ccccc3)o2)c1 | 4.28 |
| CCOc1ccc2c(-c3ccnc(Nc4cccc(C(F)(F)F)c4)n3)cnn2n1 | 3.97 |
| COc1cccc(-c2c[nH]c3c(N/N=C/c4ccncc4)ncnc23)c1 | 33.8 |
| COc1cccc(-n2ncc3c(N/N=C/c4ccc(F)cc4)ncnc32)c1 | 14.6 |
| NS(=O)(=O)c1ccc(N/N=C2\C(=O)Nc3ccc4ncccc4c32)cc1 | 6.92 |
| Nc1nc(-c2ccc(F)cc2)c(-c2ccc3ncccc3n2)s1 | 7.37 |
| CNC(=O)c1cncc(/C=C/c2ccccc2Cl)c1 | 1.83 |
| COc1cc2c(cc1Nc1nc(Nc3ccsc3C(N)=O)c3cc[nH]c3n1)N(C(=O)CN(C)C)CCC2(C)C | 2.04 |
| Fc1cccc(COc2ccc(Nc3ncnc4sc(-c5ccco5)cc34)cc2Cl)c1 | 2.97 |
| COc1ccc2[nH]c3c4[nH]c5ccc(OC)cc5c4c4c(c3c2c1)C(=O)NC4=O | 7.67 |
| CNC(=O)c1cc(-c2ccc(F)cc2)cc(-c2ccc(S(=O)(=O)N3CCCC3)cc2)c1N | 1.59 |
| Nc1nc(-c2cccc(Cl)c2)c(-c2ccc3ncccc3n2)s1 | 5.14 |

| Structure (SMILES) | inhibition [%] |
| --- | --- |
| CCn1c(-c2nonc2N)nc2c(C#CC(C)(C)O)nc(OC[C@H](N)c3ccccc3)cc21 | 2.36 |
| COc1cc(/C=N/Nc2ncnc3[nH]ncc23)ccc1O | 12.6 |
| CC(=O)Nc1cccc(C#Cc2cncnc2Nc2ccc(OCc3cccc(F)c3)c(Cl)c2)c1 | 1.1 |
| N#Cc1c(NC(=O)c2ccc(F)cc2)sc2c1CCCC2 | 0.6 |
| Cc1cccc(Nc2ncc(-c3ccccc3)o2)c1 | 2.22 |
| O=C(O[C@H]1CN[C@H](C#Cc2cc3ncnc(Nc4ccc(Cc5ccccc5)cc4)c3s2)C1)N1CCOCC1 | 0.33 |
| COC(=O)c1sc(-n2cnc3cc(OC)c(OC)cc32)cc1OCc1ccccc1C(F)(F)F | 6.71 |
| CN1CCC(n2cnc(-c3ccc(F)cc3)c2-c2ccnc(Nc3ccccc3)n2)CC1 | 2.82 |
| CNC(=O)c1cccc(C#Cc2cncnc2Nc2ccc(OCc3cccc(F)c3)c(Cl)c2)c1 | 2.02 |
| CS(=O)(=O)CCNCc1ccc(-c2ccc3ncnc(Nc4ccc(OCc5ccccc5)c(C(F)(F)F)c4)c3c2)o1 | 2.65 |
| Nc1ncc(-c2cccc(S(N)(=O)=O)c2)c2scc(-c3ccc(F)c(Cl)c3)c12 | 10.5 |
| CC(C)(CO)CNC(=O)c1ccc2c(c1)/C(=N/Nc1ccc(S(N)(=O)=O)cc1)C(=O)N2 | -1.58 |
| CCCN1CCC(c2ccc(Nc3nc(Nc4cc(F)ccc4C(N)=O)c4cc[nH]c4n3)c(OC)c2)CC1 | 4.92 |
| CCn1c(-c2nonc2N)nc2cnc(Oc3cccc(NC(=O)c4ccc(N(C)C)cc4)c3)cc21 | 0.82 |
| Fc1ccc(-c2nn3ccccc3c2-c2ccncc2)cc1 | 0.28 |
| COc1ccc(-c2oc3ncnc(N)c3c2-c2ccc(NC(=O)Nc3cc(C(F)(F)F)ccc3F)cc2)cc1 | 43.3 |
